Experimental data taken from PubChem BioAssay (NCI).
Compounds without any hit were thinned out: in the full panel of roughly 79,000, 15% have a hit. A number with no mark means an inactive call. Calls of active or inactive are those of the source. No stated cut-off is given here; in the data, active means growth inhibition above about 70%; inactive means the rest.

Key:
[1] = NCI Yeast Anticancer Drug Screen. Data for the rad50 strain (AID 155);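 further: 0% = growth of vehicle-only cultures of the same strain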; conditions: S. cerevisiae rad50 strain growth inhibition; at 50.0 µM; hits give high values
In short: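 Readout: growth inhibition relative to vehicle-treated cultures. Compound exposure was carried out in a genetically defined yeast strain deficient in DNA damage repair.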

[2] = NCI Yeast Anticancer Drug Screen. Data for the mec2-1 strain (AID 157); conditions: S. cerevisiae mec2-1 strain, at 50.0 µM, hits give high values
In short: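 Each compound was tested on mec2-1 yeast, a strain altered in DNA damage repair or cell cycle control. Growth inhibition is reported relative to vehicle.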

[3] = NCI Yeast Anticancer Drug Screen. Data for the sgs1 mgt1 strain (AID 161);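 further: 0% = growth of cultures given vehicle only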; conditions: S. cerevisiae sgs1 mgt1 strain, at 50.0 µM, hits give high values
In short: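 Inhibition of yeast growth, normalised to vehicle-treated controls, is reported for a strain bearing genetic alterations in DNA damage repair.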

[4] = NCI Yeast Anticancer Drug Screen. Data for the cln2 rad14 strain (AID 165);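 further: 0% = growth equal to vehicle treated cultures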; conditions: S. cerevisiae cln2 rad14 strain, at 50.0 µM, hits give high values
In short: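 Test compounds were added to cln2 rad14 yeast cultures; inhibition of growth was then determined by comparison with vehicle treatment.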

[5] = NCI Yeast Anticancer Drug Screen. Data for the bub3 strain (AID 167); conditions: S. cerevisiae bub3 mutant strain, at 50.0 µM, hits give high values
In short: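 Readout: yeast growth inhibition, expressed relative to vehicle-only wells. The test organism is a mutant strain from a panel with lesions in DNA repair or checkpoint genes.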

[6] = NCI Yeast Anticancer Drug Screen. Data for the mlh1 rad18 strain (AID 175); conditions: S. cerevisiae mlh1 rad18 strain growth inhibition; at 50.0 µM; hits give high values
In short: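 Inhibition values reflect reduced growth of mutant yeast versus vehicle-treated controls following compound exposure; the mutations affect DNA damage repair.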

Row | SMILES | growth inhibition [1] | growth inhibition [2] [%] | growth inhibition [3] [%] | growth inhibition [4] [%] | growth inhibition [5] [%] | growth inhibition [6] [%]
1 | NCC1CC1 | 19.1% | -2.25 | 9.75 | 8.65 | -11.8 | 14.7
2 | CCCCNC(=O)OCCN(C)CCOC(=O)NCCCC | -15.7% | -21.9 | -17.2 | 3.05 | 6.2 | 3.55
3 | O=C1OCCOCCOCCOCCOCCOCCOC(=O)c2cccc1n2 | 28.9% | -0.7 | 7 | 13.3 | -0.35 | 9.6
4 | Cc1ccc([Se](=C(C(=O)c2ccccc2)C(=O)c2ccccc2)c2ccc(C)cc2)cc1 | 82.4% (active) | 11.7 | 35.7 | 9.85 | 4.95 | 54.6
5 | CC/C=C(\CCC)C(C#N)(CC)C(=O)OCC (stereo not given) | 9.1% | -33.6 | -21.2 | -7.6 | -24.6 | -9.55
6 | COc1ccc(NC(=O)ON(C)C)cc1 | 4.45% | -26.6 | 5.15 | -63.1 | 3.75 | -5.75
7 | C/C(=N\O)c1ccc(OCc2cc(C(F)(F)F)cc(C(F)(F)F)c2)cc1 | -10.1% | -26.2 | -6.75 | -1.5 | -2.15 | 7.5
8 | CCOC(=O)/C(C#N)=C\Nc1ccc(C)cc1 | -0.85% | -26.6 | -7.95 | -2.55 | -12.1 | -8.75
9 | c1ccc2c(c1)nc(NC1CCCC1)c1[nH]c(C3CCCC3)nc12 | -26.1% | -36.6 | -56.9 | -10.3 | -29.2 | -50
10 | COc1ccc(C2(c3ccc(OC)cc3)c3ccccc3Cc3c(OC)cccc32)cc1 | -1.55% | 16.7 | -5.65 | 2.8 | -11.2 | 6.4
11 | CCOC(=O)C(C)C(=O)C(C)C (stereo not given) | -1.65% | 0.5 | 0.75 | -11.8 | 13.7 | -9.35
12 | CC(COc1ccccc1)N(CCCl)Cc1ccccc1 (stereo not given) | 2.7% | 10.8 | -1.4 | -43.3 | 38 | 1.8
13 | CCCCC(CC)CNCC(CC)CCCC (stereo not given) | 33.8% | 45.5 | 14.8 | 40.6 | 5.5 | 26.1
14 | Nc1cc2[nH]c(=O)c3cc([N+](=O)[O-])ccc3c2cc1Cl | 63.1% | 1.3 | 12.3 | 4.8 | -11.6 | 32.2
15 | CNC(=O)OCc1c(COC(=O)NC)c(-c2ccc(S(C)(=O)=O)cc2)n(C)c1C | 49% | -3.3 | -16.2 | 5.25 | -10.1 | -42
16 | COc1ccccc1NCS(=O)(=O)O | -7.2% | -2.5 | -5.95 | -60.2 | 11.2 | -8.1
17 | CCn1cc(C(=O)C(=O)N(C)C)c2ccccc21 | 13.2% | -7.75 | -2.5 | -3.35 | 17.2 | 1.95
18 | O=c1cc(CC(O)(C(F)(F)Cl)C(F)(F)Cl)[nH]n1-c1ccccc1 | -27.9% | 4.05 | -7.75 | 11.4 | -22.1 | -5.65
19 | N#Cc1ccc2ccccc2c1 | 4.65% | -7 | 3 | -4.65 | 10.7 | -16.8
20 | CCC(C)C1SCC(=O)N1c1nncs1 (stereo not given) | 10.6% | 7.45 | 6.55 | -4.6 | 4.9 | 16.4
21 | O=c1cc(S(=O)(=O)Cc2ccccc2)[nH]c(=O)[nH]1 | 43% | 6.75 | 0.2 | -43.6 | 8.35 | 31.2
22 | CC(C)(C)CC(C)(C)NS(=O)(=O)NC(C)(C)CC(C)(C)C | 1.1% | -31.1 | -9.15 | -57.3 | 1.45 | 0.7
23 | O=c1[nH]c(=O)n(C2CC(O)C(CO)O2)cc1NN=NCCc1ccccc1 (stereo not given) | -24.3% | 0.75 | 5.05 | 4.85 | 1.9 | 10.8

Row | SMILES | growth inhibition [1] | growth inhibition [2] [%] | growth inhibition [3] [%] | growth inhibition [4] [%] | growth inhibition [5] [%] | growth inhibition [6] [%]
24 | CN1C/C(=C/c2ccc(N(C)C)cc2)C(=O)/C(=C/c2ccc(N(C)C)cc2)C1 | -2.45% | -6.9 | -16.9 | -5.3 | -3.7 | -18.9
25 | O=NN(CCOS(=O)(=O)c1ccc(Br)cc1)C(=O)NC1CCCCC1 | 32% | 9.25 | 18.6 | 28.6 | -1.95 | 25.2
26 | Cn1c(=O)c2c(ncn2CC(=O)O)n(C)c1=O | -3.9% | -28.1 | -8.5 | 6.7 | -13.8 | 19.9
27 | CCC(=O)OCC[N+](C)(C)C | -29.2% | -37.6 | -22.9 | -4.25 | -38.5 | -20.9
28 | CC1=CC2(C)Cc3cc(C)cc(C)c3S(=O)(=O)C2C(C(=O)O)=C1 (stereo not given) | -11% | -30.4 | -13.9 | -13.5 | -14.8 | -15.2
29 | Clc1cnnc(Cl)c1N/N=C/c1ccco1 | 11.6% | -0.05 | 13 | -43.2 | -6.7 | -7.55
30 | CCOC(=O)C1=C(C(C)=O)C(c2ccc(OC)c(OC)c2)C(C(C)=O)=C(C(=O)OCC)N1 | 35.5% | 12.9 | 8.9 | 35 | -4.95 | 8.55
31 | Brc1ccc2c(c1)C1(c3cc(Br)ccc3-2)c2cc(Br)ccc2-c2ccc(Br)cc21 | 2.45% | -5.9 | -13.7 | 22.7 | 5.25 | 3.95
32 | CN1C(C)(C)NC(=S)C1(C)C | 26.9% | -18.1 | -5.5 | 11.7 | 1.65 | -9.65
33 | COCCN(CCOC)C(=O)Nc1cccc(Cl)c1 | 30.4% | 6.3 | 15.9 | 8.35 | 5.45 | 10.2
34 | O=c1[nH]cnc2c1ncn2CCc1ccc([N+](=O)[O-])cc1[N+](=O)[O-] | 3% | -6.15 | 9.4 | -54.9 | -15.1 | -7.95
35 | Cc1nnc(-c2cn(C3OC(CO)C(O)C3O)c3ncnc(N)c23)nc1C (stereo not given) | 6.2% | 15.9 | 1 | 0 | -4.1 | 8.9
36 | COc1ccc2c(c1)CC[C@@H]1[C@@H]2CC[C@]2(C)C(=O)/C(=N/O)C[C@@H]12 | -15% | 4.85 | 1.85 | -34 | 31.5 | -14.2
37 | COc1ccc(/C(Cl)=C(\CNc2ccccn2)c2ccccc2)cc1OC | -14.4% | -21.9 | -39.9 | -22.7 | 2.3 | -34.1
38 | CC#CCCC1CCCCNC1=O (stereo not given) | 0.8% | -16.9 | 27.1 | 12.1 | 26.5 | 3.7
39 | CCOC(=O)C1=C(C(=O)c2ccc(C)cc2)C(c2ccc([N+](=O)[O-])cc2)C(C(=O)c2ccc(C)cc2)=C(C(=O)OCC)N1 | -27.3% | -18.2 | -8.9 | -12.4 | -14.9 | -11.7
40 | O=C(O)C1(C(=O)O)CCCCC1.[NH-]CC1(C[NH-])CCCCC1.[Pt+2] | 21.8% | 9.95 | 27.8 | 21.1 | 5.85 | 14.9
41 | Cc1cc(NS(=O)(=O)c2ccc(N=[N+]([O-])c3ccc(S(=O)(=O)Nc4cc(C)on4)cc3)cc2)no1 | 10.8% | -30.1 | -6 | 4.7 | -13.2 | -19.6
42 | CCc1c(CN)c(CC)c(CNC2=NCCN2)c(CC)c1CNC1=NCCN1 | 13.6% | 3.45 | 12.2 | 10.9 | 12.8 | 15.2
43 | COC1=CC(=O)C(c2cc(O)c(OC)cc2O)=CC1=O | -0.15% | 4.45 | -3.65 | -8.65 | 4.5 | 5.2
44 | OC1CCC2CCCC2C1 (stereo not given) | 1.6% | -1.7 | -2.2 | 1 | -8.6 | -1.2
45 | Cc1cc(OCC(=O)O)c(C)cc1Cl | -21.6% | -17.1 | -12.5 | -0.25 | -7.5 | -13.6
